The list is not random: actives were taken first. Their share in the collection is about 1.6%.
NALP1 inh: NALP1 inflammasome inhibitors in reconstituted yeast, colorimetric, S. cerevisiae, triplicate retest; AID 2071, 2009; inhibition, % at 10 µM; hit rate 0.61% among 280,000; S. cerevisiae NALP1/ASC/caspase-1 growth, X-gal OD620, 72 h; in the data active = inhibition mostly above about 24%, no sharp cut-off; inactive = mostly below about 32%
OPRM1-OPRD1 inv: inverse agonists of MOR-DOR heterodimerization, primary screen, cell-based, luminescence; Mu-type opioid receptor (Homo sapiens) + Delta-type opioid receptor (Homo sapiens), …; cell-based MOR-DOR heterodimer luminescence, inverse agonism; inhibition, % at 9.3 µM; hit rate 0.21% among 340,000; in the data active = inhibition above about 22%, passing the limit was not always enough;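 also: 0% = cells with DMSO and 100% = wells without cells with DMSO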
PolyA inh: polyadenylation inhibitors in yeast reporter cells, primary screen, luminescence, S. cerevisiae; activity score, % at 12 µM; hit rate 0.02% among 300,000; S. cerevisiae SKY197-pL101 polyadenylation reporter, beta-gal luminescence; efflux-impaired pdr1/pdr3 knockout yeast; score 100 = 6 SD above DMSO;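 active = lowest replicate activity score at least 50, where 100 means six control SD above control mean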;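 also: yeast exposed to compound for 9 h at 30 °C; higher score means more reporter readthrough which indicates perturbed polyadenylation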
OPRM1-OPRD1 ag: agonists of OPRM1-OPRD1 heterodimerization, primary screen, cell-based, luminescence. cells. activation, % at 9.3 µM. hit rate 0.3% among 340,000. AID 504326, 2011; in the data active = activation above about 18%;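 also: 0% = vehicle-treated cells and 100% = reference agonist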
HTR5A ag: HTR5A agonists in luminescence cell assay, primary screen, counter-screen for OPRM1-OPRD1 heterodimer agonist project, full-deck HTS. activation, % at 9.3 µM. AID 504692, 2011. 5-hydroxytryptamine receptor 5A (Homo sapiens), P47898. cell-based. hit rate 0.61% among 340,000; in the data active = activation mostly above about 9.5%, no sharp cut-off; inactive = mostly below about 7.6%;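 also: 0% = cells with vehicle only and 100% = reference agonist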
Target sequence (P47898 whole entry, looked up): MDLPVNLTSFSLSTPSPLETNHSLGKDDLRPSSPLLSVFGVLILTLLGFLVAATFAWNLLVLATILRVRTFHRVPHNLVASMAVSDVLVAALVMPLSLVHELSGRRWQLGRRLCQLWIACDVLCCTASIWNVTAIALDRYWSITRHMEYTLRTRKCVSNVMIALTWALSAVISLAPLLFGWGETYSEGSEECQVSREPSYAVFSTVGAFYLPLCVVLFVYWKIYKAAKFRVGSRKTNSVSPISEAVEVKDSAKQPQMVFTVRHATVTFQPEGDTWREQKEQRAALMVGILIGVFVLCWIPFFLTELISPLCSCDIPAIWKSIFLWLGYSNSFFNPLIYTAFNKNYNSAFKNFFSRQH
HTR5A inv ag: HTR5A inverse agonists in luminescence cell assay, primary screen, counter-screen for OPRM1-OPRD1 heterodimer inverse agonist project, full-deck HTS; HTR5A cell line, inverse agonism; hit rate 0.083% among 340,000; 5-hydroxytryptamine receptor 5A (Homo sapiens), P47898; inhibition, % at 9.3 µM; in the data active = inhibition mostly above about 23%, no sharp cut-off; inactive = mostly below about 18%;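 also: 0% = cells with DMSO and 100% = no-cell wells with DMSO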
* marks the source's active call; other numbers are inactive results; x = not tested or not shown.

SMILES | NALP1 inh | OPRM1-OPRD1 inv | PolyA inh | OPRM1-OPRD1 ag | HTR5A ag | HTR5A inv ag
CC1=CC(=O)C=C(C)C1=NOC(=O)/C=C\c1ccccc1 | -11.1 | -31.2 | -3.0 | 4.3 | 12.8* | -0.5
CC(NC(=O)C1CCCN1S(=O)(=O)c1ccc2c(c1)n(C)c(=O)c(=O)n2C)c1ccccc1 (stereo unspecified) | 15.8 | 6.3 | -6.2 | -1.2 | -0.1 | 0.2
CC/C(=N\NS(C)(=O)=O)c1ccccc1 | 43.8* | x | 13.6 | x | x | x
Cc1ccc(-c2csc(-c3c[nH]c4ccccc34)n2)c(C)c1 | -7.7 | -4.2 | -7.7 | 0.8 | -7.1 | 18.4
Cc1cccc(NC(=O)C2(C)CC3c4ccccc4C2c2ccccc23)c1 (stereo unspecified) | 17.7 | -72.8 | 0.4 | 13.6 | 10.3* | -37.4
O=C(COC(=O)/C=C/c1ccco1)Nc1ccccc1 | -14.8 | 10.3 | 7.4 | -2.1 | -2.5 | 6.9
CN(CC(=O)Nc1ccc(F)cc1)C(=O)COC(=O)CCN1C(=O)C2CC=CCC2C1=O (stereo unspecified) | -0.5 | 18.0 | 5.2 | -3.4 | 1.7 | -23.7
CCc1cc(-c2n[nH]c(C)c2-c2ccccc2Cl)c(O)cc1OC | 2.5 | -38.5 | 1.0 | 7.5 | 1.9 | -7.1
O=C(Nc1ccc(-c2cc3ccccc3oc2=O)c(Cl)c1)c1cccnc1 | 33.4* | 5.4 | -6.1 | -1.0 | 5.0 | -15.1
CC(=O)n1cc(N(C(=O)CCl)c2ccc(C)cc2)c2ccccc21 | -1.3 | -339.0 | -24.9 | 66.2* | 54.5* | 4.3
O=C(NCCNC(=O)c1cc(Cl)ccc1Cl)c1ccco1 | 24.1 | 13.8 | 1.9 | -2.1 | -2.9 | 8.2
COc1cccc(C(=O)Oc2ccc(N3C(=O)CCC3=O)c(C)c2)c1 | 34.9* | -4.3 | -7.5 | 0.8 | 3.5 | 9.9
CCOC(=O)NC(=O)/C(C#N)=N/Nc1ccc(F)cc1 | 37.7* | 12.2 | -30.8 | -2.5 | -0.6 | 1.6
CCCCN(C1CCS(=O)(=O)C1)S(=O)(=O)c1ccc(OC)cc1 (stereo unspecified) | x | -13.7 | 0.5 | 2.5 | -5.4 | 13.4
O=C(Nc1ncccc1O)c1cccc(S(=O)(=O)N2CCc3ccccc32)c1 | 34.0* | 15.0 | -10.0 | -2.7 | -6.6 | 18.2
COc1ccc(/C=N/n2cnnc2)cc1Oc1nc(Cl)ncc1F | 1.8 | 1.4 | -2.7 | -0.3 | 11.6* | -29.8
O=C(CN1CCCC1c1cccs1)Nc1cc(S(=O)(=O)N2CCCCC2)ccc1Cl (stereo unspecified) | x | 13.9 | x | -3.6 | 1.7 | 12.9
Cc1nn(-c2ccccc2)c(C)c1NC(=O)COC(=O)Cc1ccccc1F | x | 15.2 | 22.4 | -3.1 | 12.1* | -15.2
Cc1cc(C)c(Cc2c(C)nc3c(C(=O)NCc4ccco4)cnn3c2C)c(C)c1 | 41.7* | -17.3 | -12.3 | 3.2 | 11.1 | 20.3
NC(=S)NCc1cccnc1 | -6.0 | 12.5 | 4.6 | -2.5 | 5.0 | -13.0
COc1ccc(-c2nc(CSCC(=O)NC3CCCc4ccccc43)c(C)o2)cc1OC (stereo unspecified) | -2.4 | 13.3 | -6.8 | -2.5 | -4.0 | -10.3
CCn1nc(C)c(CN2CCC(C(=O)Nc3cccc(-c4cccc(F)c4)c3)CC2)c1C | 2.1 | -2.8 | -10.6 | 0.6 | 8.7* | -32.6
COc1cc(C2CC(=O)Oc3c(C(CCN4CCN(c5ccccc5)CC4)c4ccc(N(C)C)cc4)c(OC)cc(OC)c32)cc(OC)c1OC (stereo unspecified) | 4.0 | 10.2 | -7.6 | -1.9 | -4.8 | -7.2
OCCCN=c1cc(-c2ccccc2)oc2ccc(Cl)cc12 | 46.4 | 12.3 | -8.9 | -2.2 | -2.3 | 12.1
Cc1nc2c(C(=O)N3CCOCC3)cnn2c(C)c1Cc1cccc(Cl)c1 | -3.6 | x | -3.5 | x | x | x
SMILES | NALP1 inh | OPRM1-OPRD1 inv | PolyA inh | OPRM1-OPRD1 ag | HTR5A ag | HTR5A inv ag
CCCn1cc(CN2CCC(Cc3cccc(F)c3)(C(=O)OCC)CC2)c(C)n1 | 10.5 | 8.9 | 1.0 | -1.8 | 1.1 | -3.2
Cc1c(NC(=O)c2cc(S(=O)(=O)N3CCCCC3)ccc2Cl)c(=O)n(-c2ccccc2)n1C | x | 9.8 | x | -2.0 | -1.4 | 5.5
CN1CCN(c2ccccc2NC(=O)c2ccc(-c3ccc(Cl)c(Cl)c3)o2)CC1 | -0.1 | -68.0 | -16.1 | 11.9 | 0.4 | -1.5
Cc1noc(C)c1COC(=O)[C@@H](NC(=O)c1ccccc1)C(C)C | 23.7* | -17.4 | -11.3 | 3.2 | -2.7 | -16.1
O=C1CC(N2CCC(c3nc4ccccc4[nH]3)CC2)C(=O)N1c1ccccc1F (stereo unspecified) | 31.5* | 13.4 | 10.3 | -2.8 | 9.2 | 0.3
C=C(CO)C1Cc2cc(C(C)=O)ccc2O1 (stereo unspecified) | -0.6 | 8.8 | -5.1 | -1.8 | 5.4 | -18.5
COc1ccc(CCNC(=O)C(=O)N2CCCC2)cc1OC | 4.4 | -0.9 | 4.8 | 0.2 | -0.1 | 9.4
Cc1ccc(/C=C(\NC(=O)c2ccccc2)C(=O)NC2CCN(Cc3ccccc3)CC2)o1 | 16.4 | 4.2 | 8.3 | -0.8 | -2.0 | 7.3
N#Cc1ccc(NC(=O)Nc2ccc(Cl)cc2)cc1 | 71.4* | -16.8 | -13.0 | 4.0 | 8.7 | -21.8
COc1cccc(NC(=O)Nc2nc(-c3ccc(OC)c(OC)c3)cs2)c1 | 5.6 | -154.1 | -11.9 | 29.0* | 25.3* | -67.8
COc1ccc(CN2C(=O)C(C)Nc3ncnc(N4CCN(c5ccccn5)CC4)c32)cc1 (stereo unspecified) | x | 70.4* | x | -12.2 | -21.6 | 63.4*
C=CCOn1c(=O)c(-c2ccccc2)[n+]([O-])c2ccccc21 | -1.5 | 14.7 | -4.5 | -2.9 | -1.7 | 4.5
O=C(CCCOc1ccccc1)N1CCCCC1 | 32.6* | 18.5 | 5.9 | -3.7 | -13.4 | 29.5
O=C1NC[C@@H](c2ccccc2)OC(=O)[C@@H](Cc2ccc(F)cc2)C/C=C\C[C@@H]1CC(=O)N(CCO)Cc1ccccc1 | x | 37.1* | x | -6.8 | -19.0 | 48.2*
Cc1nc2c(C(=O)N3CCOCC3)cnn2c(C)c1Cc1ccc(Cl)cc1 | 8.1 | -20.5 | -16.4 | 3.8 | 11.5* | -17.6
S=C(NCCc1ccccc1)N/N=C/c1cccc(Cl)c1Cl | -3.5 | -0.7 | 13.6 | 0.1 | 3.3 | -6.8
CC(=O)N(C(C)=O)N1C(=O)c2cccc3c(N4CCOCC4)ccc(c23)C1=O | 13.2 | 15.2 | 1.8 | -3.3 | 10.8* | -29.6
COc1ccccc1N(C)S(=O)(=O)c1ccc(C(=O)Nc2cccc(S(=O)(=O)N3CCOCC3)c2)cc1 | x | 5.0 | x | -1.3 | -3.8 | 13.5
O=C(N/N=C/C1C(c2ccccc2)C1(Cl)Cl)c1cccc(Br)c1 (stereo unspecified) | -23.7 | 4.7 | -12.5 | -0.8 | 11.1* | -6.8
CCn1c(=O)c([N+](=O)[O-])c(NCCN(C)C)c2ccccc21 | -1.1 | -2.9 | 0.5 | 0.5 | 6.8 | 5.1
O/C(=C\c1ccc2ccccc2n1)c1ccncc1 | x | 14.3 | -8.5 | -2.5 | 0.5 | -9.0

Bioassay records from PubChem BioAssay.
